# Data taken from PMC11062922 (Nature Chemical Biology, 2023).
# Where two headings read alike, the source gives them in different places.
# Legend:
# Set-up in all cases: species or system human, MV4-11 + K-562 + COLO205 + SK-N-BE2 + OVCAR-8
# [1] = test system: MAP4K2; details: read-out: apparent Kd, n = 1
# [2] = test system: FER; details: read-out: apparent Kd; compound concentrations:100 nM and 1000 nM (sheet 'Samples'); n = 1
# [3] = test system: PAK4; details: read-out: apparent Kd; compound concentrations:100 nM and 1000 nM (sheet 'Samples'); n = 1
# [4] = test system: RPS6KA6; details: read-out: apparent Kd; compound concentrations:100 nM and 1000 nM (sheet 'Samples'); n = 1
# [5] = test system: ATM; details: read-out: apparent Kd, n = 1
# [6] = test system: CSNK1E; details: read-out: apparent Kd; compound concentrations:100 nM and 1000 nM (sheet 'Samples'); n = 1
# [7] = test system: ULK1; details: read-out: apparent Kd; compound concentrations:100 nM and 1000 nM (sheet 'Samples'); n = 1
# [8] = test system: BMP2K; details: read-out: apparent Kd; compound concentrations:100 nM and 1000 nM (sheet 'Samples'); n = 1
# [9] = test system: CDC42; details: read-out: apparent Kd, n = 1
# [10] = test system: CSNK1G1; details: read-out: apparent Kd; compound concentrations:100 nM and 1000 nM (sheet 'Samples'); n = 1
# [11] = test system: IKBKE; details: read-out: apparent Kd, compound concentrations: 100 nM and 1000 nM (sheet 'Samples'), n = 1
# [12] = test system: MELK; details: read-out: apparent Kd; compound concentrations:100 nM and 1000 nM (sheet 'Samples'); n = 1
# [13] = test system: PIK3C3; details: read-out: apparent Kd; compound concentrations:100 nM and 1000 nM (sheet 'Samples'); n = 1
# [14] = test system: MARK4; details: read-out: apparent Kd; compound concentrations:100 nM and 1000 nM (sheet 'Samples'); n = 1
# [15] = test system: STRADA; details: read-out: apparent Kd, n = 1
# [16] = test system: TP53RK; details: read-out: apparent Kd, n = 1
# [17] = test system: COX5A; details: read-out: apparent Kd, n = 1
# [18] = test system: ILK; details: read-out: apparent Kd, n = 1
# [19] = test system: DCTPP1; details: read-out: apparent Kd; compound concentrations:100 nM and 1000 nM (sheet 'Samples'); n = 1
# [20] = test system: PRKX;PRKY; details: read-out: apparent Kd; compound concentrations: 100 nM and 1000 nM (sheet 'Samples'), CATDS: 3.2948163641369002E-2; n = 1
# [21] = compound concentrations:100 nM and 1000 nM (sheet 'Samples')
smiles,measurement,setting,value
Nc1ncc(-c2cn[nH]c2)c2scc(-c3ccc4c(c3)CCN4C(=O)Cc3ccccc3)c12 [GSK2593067A],potency estimated from few doses,"[1]; compound concentrations: 100 nM and 1000 nM (sheet 'Samples'), CATDS: 0.15564611372576101",200 nM
COc1cc2ncn(-c3cc(OCCCc4ccccc4)c(C(N)=O)s3)c2cc1OC [GSK205189A],potency estimated from few doses,[2],55.1 nM
same,potency estimated from few doses,[3],1350 nM
same,potency estimated from few doses,[4],907 nM
CNc1nccc(-c2c(-c3ccc(F)cc3)ncn2C2CCN(C)CC2)n1 [SB-222903],potency estimated from few doses,[5]; [21],80.7 nM
same,potency estimated from few doses,[6],41.6 nM
Fc1ccc(-c2c(-c3ccncc3)[nH]c3nccnc23)cc1 [RO1155697-000],potency estimated from few doses,[6],52.8 nM
same,potency estimated from few doses,[7],1520 nM
COc1cc2ncn(-c3cc(OCc4cccs4)c(C(N)=O)s3)c2cc1OC [GSK312948A],potency estimated from few doses,[8],1430 nM
same,potency estimated from few doses,[9]; [21],1550 nM
Nc1nc(N)c2nc(-c3ccccc3)[nH]c2n1 [SKF-12778],potency estimated from few doses,[10],924 nM
Cc1ccc(O)cc1Nc1ccnc2ccc(C(C)(C)C)cc12 [GW856805X],potency estimated from few doses,"[9]; compound concentrations: 100 nM and 1000 nM (sheet 'Samples'), CATDS: 2.73171121323963E-2",1430 nM
Cn1cc(-c2ccc3c(c2)CCN3C(=O)Cc2cc(F)cc(C(F)(F)F)c2)c2c(N)ncnc21 [GSK2635225A],potency estimated from few doses,[11]; CATDS: 0.14106315772238301,1220 nM
Cl.Cn1c(=O)c(Cc2ccc(F)cc2F)cc2cnc(NC3CCOCC3)nc21 [RO3308757-001],potency estimated from few doses,[5]; [21],247 nM
same,potency estimated from few doses,[2],302 nM
same,potency estimated from few doses,[3],1650 nM
same,potency estimated from few doses,[4],599 nM
same,potency estimated from few doses,[7],1550 nM
COc1cc(/C=N/Nc2ncnc3[nH]ncc23)ccc1O [GW578748X],potency estimated from few doses,[12],2390 nM
N#Cc1cccc(Nc2nccc(-c3cnn4ncccc34)n2)c1 [GW778894X],potency estimated from few doses,[6],314 nM
same,potency estimated from few doses,[13],994 nM
O=S(=O)(CCOCc1ccc(-c2ccc3ncnc(Nc4ccc(OCc5cccc(F)c5)c(Cl)c4)c3c2)o1)c1ccccc1 [GW615311X],potency estimated from few doses,"[5]; compound concentrations: 100 nM and 1000 nM (sheet 'Samples'), CATDS: 0.104410485471121",179 nM
same,potency estimated from few doses,[11]; CATDS: 3.0296968888376598E-2,1150 nM
Nc1c(C(=O)c2ccccc2)cnn1-c1ccc(F)cc1 [RO1151246-000],potency estimated from few doses,[14],1290 nM
same,potency estimated from few doses,[15]; [21],1830 nM
same,potency estimated from few doses,[16]; [21],1850 nM
COc1cc2ncn(-c3cc(OCc4sccc4Cl)c(C(N)=O)s3)c2cc1OC [GSK448459A],potency estimated from few doses,[1]; [21],827 nM
Cc1ccc(-n2nc(C(C)(C)C)cc2NC(=O)Nc2ccc(OCCN3CCOCC3)cc2)cc1 [BIRB0876BS],potency estimated from few doses,[17]; [21],963 nM
same,potency estimated from few doses,[18]; [21],1870 nM
Clc1ccc(-c2nn3ncccc3c2-c2ccnc(Nc3ccccc3)n2)cc1 [GW829055X],potency estimated from few doses,"[18]; compound concentrations: 100 nM and 1000 nM (sheet 'Samples'), CATDS: 5.2015680047351402E-2",690 nM
COc1ccc(Nc2nccc(N3CCC(NC(=O)Nc4cccc(OC)c4)C3)n2)cc1 (stereo not shown) [GSK1379742A],potency estimated from few doses,"[16]; compound concentrations: 100 nM and 1000 nM (sheet 'Samples'), CATDS: 0.10793216189185099",2270 nM
NC(=O)c1cccnc1COc1cc(-c2ccc(N3CCOCC3)nc2)cc2ncccc12 [BI01125081],potency estimated from few doses,[19],1970 nM
same,potency estimated from few doses,[13],1260 nM
COc1ccc(C2=C(c3cn(C)c4ccccc34)C(=O)NC2=O)cc1OC [RO3206363-000],potency estimated from few doses,[20],1620 nM
same,potency estimated from few doses,"[15]; compound concentrations: 100 nM and 1000 nM (sheet 'Samples'), CATDS: 3.11031335260477E-2",2050 nM
Cc1[nH]nc2c1N=C(c1ccccc1Cl)c1cc([N+](=O)[O-])ccc1N2 [RO0274406-000],potency estimated from few doses,"[17]; compound concentrations: 100 nM and 1000 nM (sheet 'Samples'), CATDS: 8.1877347137814999E-2",832 nM
Fc1cccc(COc2ccc(Nc3ncncc3C#Cc3ccccc3)cc2Cl)c1 [GW651576X],potency estimated from few doses,"[9]; compound concentrations: 100 nM and 1000 nM (sheet 'Samples'), CATDS: 5.6163427913581303E-2",1410 nM
same,potency estimated from few doses,"[18]; compound concentrations: 100 nM and 1000 nM (sheet 'Samples'), CATDS: 6.7664406837509503E-2",1010 nM
Fc1ccc(-c2ncn(C3CCNCC3)c2-c2ccnc(Oc3ccc4c(c3)OCO4)n2)cc1 [SB-250715],potency estimated from few doses,[6],811 nM
COc1ccccc1-c1cc(/C=C2\C(=O)Nc3ncc(Br)cc32)cc(Br)c1O [GW442130X],potency estimated from few doses,[16]; [21],1740 nM
